Reference: PubChem BioAssay AID1159580 (chemical genetic matrix, 2015)
Out of some 5,500 compounds screened, about 2,000 (36%) were called active. Roughly 18% stayed inconclusive and do not appear here. Cut-off read from the data, not from the text of the source: active = normalized growth mostly below about 0.91 (no sharp cut-off); inconclusive = no clear call, values can overlap the other calls; inactive = mostly above about 0.92. Some of the results follow.

Assay: chemical genetic growth profiling, strain panel (AID 1159580);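 note: tested at 20 µM; growth read once vehicle control cultures reached saturation at 30 °C; 1 = growth at the plate median or of vehicle wells; lower values mean less growth of the strain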
Conditions: S. cerevisiae deletion strains, growth OD

Measured: normalized growth

CC1CC2C3CC(F)C4=CC(=O)C=CC4(C)C3(F)C(O)CC2(C)C1(O)C(=O)CO (centres undefined)
inactive: locus YAL013W, strain DEP1, stronger effect = lower value 1.03 | locus YAL021C, strain ccr4, stronger effect = lower value 0.997 | locus YAL026C, strain drs2, stronger effect = lower value 1 | locus YAL030W, strain snc1, stronger effect = lower value 1 | locus YBL061C, strain skt5, stronger effect = lower value 0.996 | locus YBR009C, strain hhf1, stronger effect = lower value 0.997 | locus YBR021W, strain FUR4, stronger effect = lower value 1.03 | locus YBR023C, strain chs3, stronger effect = lower value 0.988 | locus YBR171W, strain sec66, stronger effect = lower value 0.997 | locus YBR229C, strain ROT2, stronger effect = lower value 1.01 | locus YBR231C, strain swc5, stronger effect = lower value 0.992 | locus YBR279W, strain paf1, stronger effect = lower value 0.989 | locus YCL011C, strain gbp2, stronger effect = lower value 0.992 | locus YCL016C, strain dcc1, stronger effect = lower value 0.98 | locus YCL029C, strain bik1, stronger effect = lower value 1.03 | locus YCL061C, strain MRC1, stronger effect = lower value 0.999 | locus YCL069W, strain vba3, stronger effect = lower value 1.01 | locus YCR088W, strain abp1, stronger effect = lower value 1 | locus YDL005C, strain med2, stronger effect = lower value 0.993 | locus YDL035C, strain GPR1, stronger effect = lower value 1.05 | locus YDL040C, strain nat1, stronger effect = lower value 0.997 | locus YDL074C, strain BRE1, stronger effect = lower value 1.09 | locus YDL101C, strain DUN1, stronger effect = lower value 1.02 | locus YDL134C, strain PPH21, stronger effect = lower value 1.01 | locus YDL185W, strain tfp1, stronger effect = lower value 1.03 | locus YDL192W, strain arf1, stronger effect = lower value 1.03 | locus YDR001C, strain nth1, stronger effect = lower value 1.01 | locus YDR069C, strain doa4, stronger effect = lower value 1.01 | locus YDR101C, strain arx1, stronger effect = lower value 1.02 | locus YDR137W, strain rgp1, stronger effect = lower value 0.995 | locus YDR150W, strain NUM1, stronger effect = lower value 1.03 | locus YDR159W, strain sac3, stronger effect = lower value 1.01 | locus YDR162C, strain NBP2, stronger effect = lower value 1.02 | locus YDR195W, strain ref2 0.968 | locus YDR297W, strain sur2, stronger effect = lower value 0.99 | locus YDR318W, strain mcm21, stronger effect = lower value 1.05 | locus YDR334W, strain swr1, stronger effect = lower value 0.994 | locus YDR335W, strain msn5, stronger effect = lower value 1 | locus YDR388W, stronger effect = lower value 1.01 | locus YDR392W, strain spt3, stronger effect = lower value 0.995 | locus YDR502C, strain sam2, stronger effect = lower value 1.02 | locus YEL003W, strain gim4, stronger effect = lower value 1.01 | locus YEL037C, strain rad23, stronger effect = lower value 1 | locus YEL061C, strain CIN8 (second series), stronger effect = lower value 1.01 | locus YEL061C, strain CIN8, stronger effect = lower value 1.01 | locus YER015W, strain faa2, stronger effect = lower value 1 | locus YER016W, strain bim1, stronger effect = lower value 0.995 | locus YER110C, stronger effect = lower value 1.03 | locus YER111C, strain swi4, stronger effect = lower value 1 | locus YER155C, strain BEM2 (second series), stronger effect = lower value 1.03 | locus YER155C, strain BEM2, stronger effect = lower value 0.999 | locus YER167W, strain BCK2, stronger effect = lower value 1.05 | locus YFR010W, strain ubp6, stronger effect = lower value 1.01 | locus YGL078C, strain dbp3, stronger effect = lower value 1.02 | locus YGL086W, strain mad1, stronger effect = lower value 1.04 | locus YGL167C, strain pmr1, stronger effect = lower value 0.991 | locus YGL173C, strain kem1, stronger effect = lower value 1.01 | locus YGL227W, strain vid30, stronger effect = lower value 0.998 | locus YGL240W, strain doc1, stronger effect = lower value 1 | locus YGL248W, strain PDE1, stronger effect = lower value 1.01 | locus YGL253W, strain hxk2, stronger effect = lower value 0.983 | locus YGR078C, strain PAC10, stronger effect = lower value 1.04 | locus YGR135W, strain pre9, stronger effect = lower value 1.03 | locus YGR229C, strain SMI1, stronger effect = lower value 1.02 | locus YGR252W, strain gcn5, stronger effect = lower value 1.06 | locus YHR013C, strain ard1, stronger effect = lower value 0.985 | locus YHR027C, strain rpn1, stronger effect = lower value 1.01 | locus YHR030C, strain SLT2, stronger effect = lower value 1.02 | locus YHR079C, strain IRE1 (second series), stronger effect = lower value 1.02 | locus YHR094C, strain hxt1, stronger effect = lower value 1.02 | locus YHR129C, strain ARP1, stronger effect = lower value 1.01 | locus YHR142W, strain chs7, stronger effect = lower value 0.995 | locus YHR200W, strain rpn10, stronger effect = lower value 1.03 | locus YIL066C, strain RNR3, stronger effect = lower value 1.04 | locus YIL073C, strain SPO22, stronger effect = lower value 1.1 | locus YIL125W, strain kgd1, stronger effect = lower value 1.02 | locus YIR030C, strain dcg1, stronger effect = lower value 1.02 | locus YJL092W, strain hpr5, stronger effect = lower value 1 | locus YJL095W, strain BCK1 (second series), stronger effect = lower value 0.997 | locus YJL095W, strain BCK1, stronger effect = lower value 1.02 | locus YJL115W, strain asf1, stronger effect = lower value 1.01 | locus YJL129C, strain trk1, stronger effect = lower value 0.997 | locus YJL134W, strain LCB3, stronger effect = lower value 1.02 | locus YJL154C, strain vps35, stronger effect = lower value 1.01 | locus YJL164C, strain tpk1, stronger effect = lower value 1.01 | locus YJL166W, strain qcr8, stronger effect = lower value 0.993 | locus YJL168C, strain set2, stronger effect = lower value 1.02 | locus YJL187C, strain SWE1 (second series), stronger effect = lower value 1.02 | locus YJL187C, strain SWE1, stronger effect = lower value 0.986
